Experimental data: PubChem BioAssay
Active and inactive are the calls of the source.

Experiments:
[1] = E. coli DRC41 culture turbidity changes, primary screen, E. coli filamentation inducer project, strain DRC41, OD650, 48 h (AID 1152);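 also: E. coli MC1000 strain DRC41 lacking acrAB efflux pump and sulA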; conditions: E. coli DRC41 (acrAB sulA), higher = more signal, called active from +8 up or from −8 down
[2] = small-molecule binders of probe aLefty1, primary screen, biochemical, small-molecule microarray, 635/667 nm fluorescence (AID 1153); conditions: higher = more signal;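 also: score merges spot fluorescence with signal-to-noise ratio from the scanned slide images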
[3] = PSAC antagonists in infected red cells, primary screen, cell-based, P. falciparum Indochina, OD700, 1 h (AID 1154); conditions: P. falciparum Indochina infected RBC osmotic lysis, higher = more signal, called active from +8 up or from −8 down
[4] = PSAC antagonists in infected red cells, primary screen, cell-based, P. falciparum Indochina, OD700, 2 h (AID 1155);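 also: lysis reports solute entry through the parasite surface anion channel PSAC; channel blockers reduce lysis of infected cells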; conditions: P. falciparum Indochina infected erythrocytes, osmotic lysis OD700; higher = more signal, called active from +8 up or from −8 down
[5] = osmotic lysis modulators in infected erythrocytes, primary screen, PSAC antagonist project, cell-based, P. falciparum Indochina, OD700, 3 h (AID 1156); conditions: higher = more signal, called active from +8 up or from −8 down
[6] = PSAC antagonists in infected red cells, primary screen, cell-based, P. falciparum Indochina, OD700, 18 h (AID 1157); conditions: P. falciparum Indochina infected erythrocytes, osmotic lysis OD700, 18 h; higher = more signal, called active from +8 up or from −8 down
[7] = modulators of S6 phosphorylation in cells, primary screen, cell-based, A549, cytoblot, luminescence, serum-stimulated (AID 1158); conditions: A549 phospho-S6 cytoblot, 5 h, higher = more signal;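 also: serum-stimulated A549 lung adenocarcinoma cells; signal is phosphorylated S6 detected by cytoblot immunostaining with HRP secondary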
[8] = target: NADPH oxidase 2 (Homo sapiens) (UniProt P04839); assay: NOX2-dependent H2O2 signal modulators, primary screen, NOX inhibitor project, cell-based, HEK293-NOX2, PMA-stimulated, Amplex Red fluorescence (AID 1159); conditions: 45 min, higher = more signal, called active from +8 up or from −8 down; also: test concentration not given here
[9] = target: NADPH oxidase 4 (Homo sapiens) (UniProt Q9NPH5); assay: NOX4-dependent H2O2 signal modulators, primary screen, NOX inhibitor project, cell-based, HEK293-NOX4, tetracycline-induced, Amplex Red fluorescence (AID 1160); conditions: 45 min, higher = more signal, called active from +8 up or from −8 down
[10] = target: NADPH oxidase 5 (Homo sapiens) (UniProt Q96PH1); assay: NOX5-dependent H2O2 signal modulators, primary screen, NOX inhibitor project, cell-based, HEK293-NOX5, Amplex Red fluorescence (AID 1161); conditions: HEK293-NOX5, ionomycin, 45 min, higher = more signal
Sequence of NADPH oxidase 5 (Homo sapiens) (Q96PH1 whole entry, looked up): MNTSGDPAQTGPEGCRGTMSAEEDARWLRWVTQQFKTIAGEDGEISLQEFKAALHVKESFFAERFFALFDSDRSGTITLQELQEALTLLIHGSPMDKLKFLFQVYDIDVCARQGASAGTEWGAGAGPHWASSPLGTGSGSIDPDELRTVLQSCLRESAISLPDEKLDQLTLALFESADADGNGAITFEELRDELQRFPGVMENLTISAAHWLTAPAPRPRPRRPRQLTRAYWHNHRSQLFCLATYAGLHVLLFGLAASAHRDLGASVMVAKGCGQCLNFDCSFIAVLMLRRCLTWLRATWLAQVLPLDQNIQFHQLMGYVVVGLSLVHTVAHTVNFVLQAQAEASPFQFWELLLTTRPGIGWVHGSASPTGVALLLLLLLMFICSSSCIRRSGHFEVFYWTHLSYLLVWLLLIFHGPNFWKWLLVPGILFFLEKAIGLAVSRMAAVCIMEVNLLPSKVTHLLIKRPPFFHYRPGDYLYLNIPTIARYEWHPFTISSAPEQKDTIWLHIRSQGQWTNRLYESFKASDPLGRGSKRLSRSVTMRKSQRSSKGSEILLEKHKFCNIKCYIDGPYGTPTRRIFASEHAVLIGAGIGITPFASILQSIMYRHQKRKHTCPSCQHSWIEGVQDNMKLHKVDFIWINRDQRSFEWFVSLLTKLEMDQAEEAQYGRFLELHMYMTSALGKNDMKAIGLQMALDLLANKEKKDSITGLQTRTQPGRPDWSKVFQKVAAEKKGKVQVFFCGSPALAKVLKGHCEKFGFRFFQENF

Sequence of NADPH oxidase 2 (Homo sapiens) (P04839 whole entry, looked up): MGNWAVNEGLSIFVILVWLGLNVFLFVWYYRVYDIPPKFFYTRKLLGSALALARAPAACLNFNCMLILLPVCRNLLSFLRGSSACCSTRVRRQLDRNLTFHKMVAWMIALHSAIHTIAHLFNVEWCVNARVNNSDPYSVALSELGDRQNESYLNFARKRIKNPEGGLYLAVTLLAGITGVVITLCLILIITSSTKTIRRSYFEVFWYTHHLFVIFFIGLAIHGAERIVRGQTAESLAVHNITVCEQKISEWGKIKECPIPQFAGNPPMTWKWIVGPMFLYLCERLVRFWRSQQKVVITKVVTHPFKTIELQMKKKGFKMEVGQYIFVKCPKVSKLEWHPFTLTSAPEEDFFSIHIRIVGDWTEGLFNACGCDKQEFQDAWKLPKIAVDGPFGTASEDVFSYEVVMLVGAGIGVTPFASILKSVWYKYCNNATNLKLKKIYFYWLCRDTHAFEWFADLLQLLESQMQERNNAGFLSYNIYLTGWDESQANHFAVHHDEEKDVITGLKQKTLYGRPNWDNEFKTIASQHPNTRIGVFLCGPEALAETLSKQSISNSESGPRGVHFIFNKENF
Sequence of NADPH oxidase 4 (Homo sapiens) (Q9NPH5 whole entry, looked up): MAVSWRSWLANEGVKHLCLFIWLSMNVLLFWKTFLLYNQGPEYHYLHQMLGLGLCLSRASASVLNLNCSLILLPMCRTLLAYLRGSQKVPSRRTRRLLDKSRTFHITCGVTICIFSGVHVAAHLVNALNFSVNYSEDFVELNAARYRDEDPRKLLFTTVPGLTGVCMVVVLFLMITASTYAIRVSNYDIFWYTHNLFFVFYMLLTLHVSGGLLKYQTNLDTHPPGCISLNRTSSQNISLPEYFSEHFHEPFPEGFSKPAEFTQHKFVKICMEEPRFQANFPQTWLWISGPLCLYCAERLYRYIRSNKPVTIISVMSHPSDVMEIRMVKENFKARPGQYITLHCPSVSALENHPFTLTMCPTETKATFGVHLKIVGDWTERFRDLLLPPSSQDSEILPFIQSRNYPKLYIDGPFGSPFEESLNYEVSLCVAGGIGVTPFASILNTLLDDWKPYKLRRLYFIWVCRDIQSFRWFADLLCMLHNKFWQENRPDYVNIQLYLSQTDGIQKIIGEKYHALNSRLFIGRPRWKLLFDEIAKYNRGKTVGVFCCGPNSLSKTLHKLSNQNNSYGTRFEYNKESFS

| SMILES | z-score [1] | composite z-score [2] | z-score [3] | z-score [4] | z-score [5] | z-score [6] | z-score [7] | z-score [8] | z-score [9] | z-score [10] |
| --- | --- | --- | --- | --- | --- | --- | --- | --- | --- | --- |
| COC(=O)[C@@]1(Cc2ccccc2CN=[N+]=[N-])N=C(c2ccc(OCCCO)cc2)O[C@H]1c1ccccc1N=[N+]=[N-] | -0.55 (inactive) | 0.495 | 26.8 (active) | 16.8 (active) | 1.76 (inactive) | 2.33 (inactive) | 0.166 | -1.2 (inactive) | 1.25 (inactive) | 0.841 |
| COCCOC(=O)N1C(=O)[C@@]2(c3cc(C#CCC(C(=O)OC)C(=O)OC)ccc31)[C@H](C(=O)N1CCN(c3ncccn3)CC1)[C@H]1C(=O)O[C@H](c3ccccc3)[C@H](c3ccccc3)N1[C@@H]2c1ccc(O)cc1 | 3.34 (inactive) | 0.443 | 1.92 (inactive) | -0.0642 (inactive) | -0.504 (inactive) | -1.39 (inactive) | 1.69 | 1.28 (inactive) | 0.7 (inactive) | 1.82 |
| CO[C@H]1COC(=O)[C@@H](C)COC(=O)[C@H](Cc2ccccc2)NC(=O)CC=C[C@H]1C | -0.507 (inactive) | -0.363 | -0.318 (inactive) | -1.31 (inactive) | -0.116 (inactive) | -2.15 (inactive) | 0.627 | 0.714 (inactive) | 0.791 (inactive) | 0.299 |
| CN(C)CCCC[C@@H]1NC(=O)[C@@H]2C[C@H](C(=O)NCCCCCNC(=O)CS)[C@H](c3ccc(O)cc3)N2C1=O | 1.04 (inactive) | -0.227 | 1.06 (inactive) | -1.21 (inactive) | -3.46 (inactive) | -2.25 (inactive) | 0.209 | 0.109 (inactive) | 0.501 (inactive) | 0.398 |
| COC(=O)[C@@]1(Cc2ccccc2)[C@H]2c3cc(C(=O)N4CCCC4)n(CCN4CNCC4=O)c3C[C@H]2CN1C(=O)c1ccccc1 | -1.1 (inactive) | 0.0176 | -0.469 (inactive) | -1.05 (inactive) | 0.423 (inactive) | -1.63 (inactive) | 0.212 | 0.122 (inactive) | 1.61 (inactive) | 0.595 |
| C=CCNC(=O)[C@H]1[C@@H]2C(=O)O[C@@H](c3ccccc3)[C@@H](c3ccccc3)N2[C@@H](c2ccc(O)cc2)[C@]12C(=O)Nc1ccc(C#CCNC(N)=O)cc12 | 1.86 (inactive) | 0.599 | 1.7 (inactive) | 1.29 (inactive) | 0.682 (inactive) | 0.506 (inactive) | 0.583 | 1.19 (inactive) | -0.188 (inactive) | 0.1 |
| COC(=O)C[C@H]1O[C@]2(C(=O)N(Cc3ccccc3)c3ccc(I)cc32)[C@@H](C)[C@@H]1[Si](C)(C)c1ccc(OC)cc1 | -0.562 (inactive) | -0.235 | 1.09 (inactive) | 0.544 (inactive) | 0.558 (inactive) | 0.574 (inactive) | 1.01 | 1.89 (inactive) | -2.05 (inactive) | 0.00992 |
| C[C@]1(C(=O)NCc2ccccc2)c2ccccc2C(=O)N(Cc2cc(C(F)(F)F)cc(C(F)(F)F)c2)[C@H]1c1ccc(CO)cc1 | 2.32 (inactive) | 0.364 | 6.25 (inactive) | 1.11 (inactive) | 0.709 (inactive) | 0.448 (inactive) | 3.92 | -1.35 (inactive) | -1.03 (inactive) | -1 |
| C=CC(=O)O[C@@H](Cc1ccccc1)[C@H]1C2C=CCCC=C2CN1Cc1cccc(Cl)c1 (stereo not given in full) | 3.24 (inactive) | -0.378 | 1.35 (inactive) | 0.893 (inactive) | 0.781 (inactive) | 0.182 (inactive) | 0.711 | -0.192 (inactive) | 0.758 (inactive) | 0.467 |
| CCOC(=O)C1=CCC(c2cccc3ccccc23)N(S(=O)(=O)c2ccc(C)cc2)C1 (stereo not given) | -0.894 (inactive) | 0.071 | 1.49 (inactive) | 0.902 (inactive) | -1.54 (inactive) | 0.411 (inactive) | -0.415 | 1.42 (inactive) | 1.17 (inactive) | 1.49 |
| COc1ccc(CCN2C(=O)[C@@]3(c4ccc([N+](=O)[O-])cc4)CC(=O)N(CC45CC6CC(CC(C6)C4)C5)[C@@H]3c3ccc(CO)cc32)cc1 | 0.683 (inactive) | 0.585 | 1.39 (inactive) | 0.77 (inactive) | 0.393 (inactive) | 0.427 (inactive) | -0.385 | -0.447 (inactive) | -0.968 (inactive) | 1.43 |
| CSCC[C@@H]1NC(=O)CC=C[C@@H](C)COC(=O)[C@H](CCSC)NC(=O)CC=C[C@@H](C)COC1=O | -0.77 (inactive) | -0.0559 | -0.138 (inactive) | -0.774 (inactive) | -1.73 (inactive) | -1.85 (inactive) | 0.214 | -1.26 (inactive) | 0.731 (inactive) | 1.5 |
| C=CC[C@@]12N=C(c3ccc(OCCCO)cc3)O[C@@H]1c1ccccc1CN(Cc1ccccc1)C2=O | 0.786 (inactive) | 0.271 | 28.3 (active) | 24.9 (active) | 3.34 (inactive) | 2.29 (inactive) | 0.557 | -1.33 (inactive) | -0.765 (inactive) | -1.71 |
| C=CCN(C(=O)C1N(c2ccc(CCO)cc2)C(=O)C2C(C(=O)O)C3C=CC21O3)C(C)(C)C (stereo not given) | 2.75 (inactive) | 0.0445 | 0.0302 (inactive) | -1.14 (inactive) | -1.43 (inactive) | -1.91 (inactive) | 0.434 | 1.9 (inactive) | -1.46 (inactive) | 0.845 |
| N#Cc1ccc(NN2C(C(O)c3ccc(I)cc3)C=CC3C(=O)N(c4ccccc4)C(=O)C32)cc1 (stereo not given) | -1.95 (inactive) | 0.526 | 9.81 (active) | 3.64 (inactive) | -1.43 (inactive) | 2.57 (inactive) | -0.484 | -2.64 (inactive) | -4.46 (inactive) | -2.48 |
| COc1ccc([Si](C)(C)[C@H]2[C@H](CCO)O[C@@]3(C(=O)N(Cc4ccccc4)c4ccc(N5C(=O)c6cccc7cccc5c67)cc43)[C@@H]2C)cc1 | 1.85 (inactive) | -0.105 | 3.41 (inactive) | 2.34 (inactive) | 1.36 (inactive) | 1.65 (inactive) | 0.314 | -1.35 (inactive) | 0.163 (inactive) | 0.513 |
| CC(C)[Si](OCC[C@H]1O[C@]2(C(=O)N(Cc3ccccc3)c3ccccc32)[C@@H](C)[C@@H]1[Si](C)(C)O)(C(C)C)C(C)C | 0.65 (inactive) | -0.193 | 0.914 (inactive) | 0.799 (inactive) | 0.226 (inactive) | 0.403 (inactive) | 0.158 | 0.999 (inactive) | -0.328 (inactive) | 0.523 |
| CO[C@H]1COC(=O)CC=C[C@H](C)[C@@H](OC)COC(=O)CC=C[C@@H]1C | 1.32 (inactive) | 0.0962 | 1.35 (inactive) | 0.636 (inactive) | 0.357 (inactive) | 0.254 (inactive) | 1.26 | 0.59 (inactive) | 1.19 (inactive) | 0.435 |
| COc1ccc([Si](C)(C)[C@@H]2[C@@H](CC(=O)N(CCO)Cc3ccccc3)O[C@]3(C(=O)N(Cc4cccc(N5CCC5=O)c4)c4ccccc43)[C@H]2C)cc1 | 0.557 (inactive) | 0.122 | 3.67 (inactive) | 1.49 (inactive) | 0.0319 (inactive) | 1.19 (inactive) | 1.61 | 1.34 (inactive) | 1.48 (inactive) | 3.23 |
| C#CCNC(/C=C/c1ccccc1)CO (stereo not given) | -0.759 (inactive) | -0.252 | -0.181 (inactive) | 0.36 (inactive) | 0.286 (inactive) | 0.0834 (inactive) | 0.168 | -0.867 (inactive) | 0.813 (inactive) | -0.548 |
| C[C@H]1COC(=O)[C@H](Cc2ccccc2)NC(=O)[C@@H](C)COC(=O)[C@H](Cc2ccccc2)NC1=O | -0.0556 (inactive) | -0.239 | 0.162 (inactive) | -0.643 (inactive) | -0.295 (inactive) | -1.93 (inactive) | 1.58 | 0.915 (inactive) | 0.838 (inactive) | 0.253 |
| CCCC/C=C/[C@H]([C@@H](O)Cc1ccccc1)N(CC#Cc1ccccc1)Cc1ccccc1Br | 2.99 (inactive) | -0.0061 | 2.63 (inactive) | 1.29 (inactive) | -0.0195 (inactive) | 0.522 (inactive) | 0.108 | -0.424 (inactive) | 0.426 (inactive) | -0.622 |
| O=C(CS)NCCCCCNC(=O)[C@H]1C[C@H]2C(=O)N[C@@H](Cc3ccccc3)C(=O)N2[C@H]1c1ccc(O)cc1 | 0.956 (inactive) | 0.0371 | 6.87 (inactive) | -0.29 (inactive) | -1.1 (inactive) | -1.95 (inactive) | 0.263 | 0.99 (inactive) | -0.205 (inactive) | 0.0913 |
| O=C1OCCC=C[C@H]2OC34C=CCN(Cc5ccccc5)C(=O)[C@H]3N(CCO)C(=O)[C@@H]4C12 (stereo not given in full) | 2.51 (inactive) | -0.133 | 1.07 (inactive) | -0.436 (inactive) | -0.769 (inactive) | -0.8 (inactive) | 1.82 | 0.681 (inactive) | -0.573 (inactive) | 0.869 |
| COCCOC(=O)N1C(=O)[C@@]2(c3cc(C#CCNC(N)=O)ccc31)[C@H](c1ccc(OCCO)cc1)N1[C@H](c3ccccc3)[C@H](c3ccccc3)OC(=O)[C@H]1[C@@H]2C(=O)Nc1nc2ccccc2s1 | 2.28 (inactive) | 0.0844 | 2.66 (inactive) | 1.67 (inactive) | 0.73 (inactive) | 1.24 (inactive) | 0.652 | 0.398 (inactive) | -0.211 (inactive) | 1.12 |
